PubChem BioAssay (NCATS)
Several values for one entry are separate records, joined by “and”; a condition that tells them apart may be missing. Identical values can stand only once. Inconclusive results are not listed. Activity calls are given as the source filed them. The call rests on the fitted dose curve; in most records, active means well fitted curve in the direction sought with a large enough effect; inconclusive means small, poorly fitted or top-dose-only effect, or another doubt; inactive means no such curve, though single readings can be large; an effect the other way counts as inactive or inconclusive.

What was measured:
[1] = MultiTox-Fluor Cytotoxicity Assay - LYMP1-002 - Dead Cells (AID 960); further: nearly all actives have a fitted effect of over 60% in size; further: potency means the concentration at half of the fitted maximal effect
How it was run: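 LYMP1-002 cells 2500/well; 5 hr 37 C pre-incubation; compound 16 hr 37 C; MultiTox-Fluor reagent 60 min RT; dead-cell fluor Ex/Em 485/520. Norm. to DMSO (0%) vs 15 uM tetraoctylammonium bromide (100%); Hill AC50.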

[2] = MultiTox-Fluor Cytotoxicity Assay - LYMP1-003 - Dead Cells (AID 961);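 further: cells exposed to compound for 16 h at 37 °C; nearly all actives have a fitted effect of over 70% in size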; further: potency means the concentration at half of the fitted maximal effect
How it was run: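 LYMP1-003 lymphoblastoid, 2500 cells/well, 5 hr settle then 16 hr cpd at 37 C; MultiTox-Fluor reagent 60 min RT; Ex/Em 485/520 dead-cell signal; norm. DMSO = 0%, 15 uM tetraoctylammonium bromide = 100%; Hill AC50.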

[3] = MultiTox-Fluor Cytotoxicity Assay - LYMP1-003 - Live Cells (AID 962);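 further: cells exposed to compound for 16 hours at 37 °C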; further: potency means the concentration at half of the fitted maximal effect
How it was run: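 qHTS, 1536-well; 2500 cells/well LYMP1-003; 5 hr 37 C settle; cpd 16 hr 37 C; MultiTox-Fluor reagent 60 min RT; live-cell protease fluor. 405/510; Hill-fit AC50; tetraoctylammonium bromide pos. ctrl.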

[4] = Cell Viability - LYMP1-003 - Assay at 24 hr (AID 963); further: potency means the concentration at half of the fitted maximal effect
How it was run: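 Cells seeded at 2500/well, 5 hr at 37 C; compounds added; 24 hr at 37 C; CellTiter-Glo added, 30 min room temperature; luminescence read. Decrease in ATP taken as cytotoxicity, AC50 from Hill modelling.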

[5] = Cell Viability - LYMP1-003 - Assay at 40 hr (AID 964); further: nearly all actives have a fitted effect of over 60% in size; further: potency means the concentration at half of the fitted maximal effect
How it was run: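 Cells were seeded at 2500 per well and incubated 5 hr at 37 C. Compounds were added across a concentration series and left 40 hr at 37 C. CellTiter-Glo was added for 30 min at room temperature before luminescence reading.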

[6] = Cell Viability - LYMP2-004 (AID 966); further: nearly all actives have a fitted effect of over 65% in size; further: potency means the concentration at half of the fitted maximal effect
How it was run: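 Cells seeded 2500/well, rested 5 hr at 37 C, dosed across a concentration series, incubated 24 hr at 37 C, then CellTiter-Glo added for 30 min at room temperature and luminescence read. Hill fitting gave AC50.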

[7] = Cell Viability - LYMP2-009 (AID 968); further: nearly all actives have a fitted effect of over 55% in size; further: potency means the concentration at half of the fitted maximal effect
[8] = Cell Viability - LYMP2-011 (AID 969); further: nearly all actives have a fitted effect of over 60% in size; further: potency means the concentration at half of the fitted maximal effect
How it was run: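 2500 cells/well, 5 hr 37 C; compound added, 24 hr 37 C; CellTiter-Glo 30 min RT; luminescence. qHTS concentration-response, Hill-equation AC50. Tetraoctylammonium bromide positive control.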

[9] = Cell Viability - LYMP2-013 (AID 970); further: nearly all actives have a fitted effect of over 55% in size; further: potency means the concentration at half of the fitted maximal effect
How it was run: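 qHTS; 2500 lymphoblastoid cells/well; 5 hr 37 C settle; cpd 24 hr 37 C; CellTiter-Glo, 30 min RT; luminescence. AC50 = Hill fit.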

[10] = Cell Viability - LYMP2-015 (AID 971); further: nearly all actives have a fitted effect of over 55% in size; further: potency means the concentration at half of the fitted maximal effect
How it was run: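 Luminescent ATP read-out (CellTiter-Glo) served as the viability measure after lymphoblastoid cells were exposed to compounds for 24 hours at 37 C. Concentration-response data were fitted with the Hill equation to give AC50.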

[11] = Cell Viability - LYMP2-017 (AID 972); further: nearly all actives have a fitted effect of over 55% in size; further: potency means the concentration at half of the fitted maximal effect
How it was run: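 2500 cells/well, 5 h 37 C; cpd 24 h 37 C in complete medium; CellTiter-Glo, 30 min RT; luminescence (ATP). AC50 via Hill fit, qHTS.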

[12] = Cell Viability - LYMP2-019 (AID 973); further: nearly all actives have a fitted effect of over 55% in size; further: potency means the concentration at half of the fitted maximal effect
How it was run: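 Luminescent ATP read-out (CellTiter-Glo, 30 min room temperature) served as the viability measure after 24 hr treatment of lymphoblastoid cells at 37 C. Concentration-response data were fitted to the Hill equation for AC50.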

[13] = Cell Viability - LYMP2-021 (AID 974); further: potency means the concentration at half of the fitted maximal effect
How it was run: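 Plate 2500 lymphoblastoid cells per well and incubate 5 hr at 37 C. Add compounds over a concentration range and incubate 24 hr at 37 C. Add CellTiter-Glo, wait 30 min at room temperature, read luminescence.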

[14] = Cell Viability - LYMP2-023 (AID 975); further: nearly all actives have a fitted effect of over 55% in size; further: potency means the concentration at half of the fitted maximal effect
How it was run: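 2500 cells/well, 5 hr 37 C; cpd 24 hr 37 C; CellTiter-Glo, 30 min RT; luminescence. qHTS conc-response, Hill fit -> AC50. Pos ctrl tetraoctylammonium bromide.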

[15] = Cell Viability - LYMP2-002 (AID 977);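 further: compound exposure lasted 24 h at 37 °C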; further: potency means the concentration at half of the fitted maximal effect
How it was run: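 Cytotoxicity is scored as concentration-dependent loss of cellular ATP in a human lymphoblastoid line after 24 hr compound treatment at 37 C. AC50 is obtained by modelling concentration-response data with the Hill equation.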

[16] = Cell Viability - LYMP2-006 (AID 978); further: nearly all actives have a fitted effect of over 60% in size; further: potency means the concentration at half of the fitted maximal effect
How it was run: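 In this cytotoxicity screen, the human lymphoblastoid line grew in complete medium with test compounds for 24 hr at 37 C. Cellular ATP served as the viability signal.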

[17] = target: Alpha-galactosidase (Coffea arabica) (UniProt Q42656); assay: Counterscreen for Glucocerebrosidase Inhibitors: qHTS Assay for Coffee Bean alpha-Galactosidase at pH 4.5 (AID 957); further: series mostly up to about 77 µM
Sequence of Alpha-galactosidase (Coffea arabica) (Q42656 whole entry, looked up): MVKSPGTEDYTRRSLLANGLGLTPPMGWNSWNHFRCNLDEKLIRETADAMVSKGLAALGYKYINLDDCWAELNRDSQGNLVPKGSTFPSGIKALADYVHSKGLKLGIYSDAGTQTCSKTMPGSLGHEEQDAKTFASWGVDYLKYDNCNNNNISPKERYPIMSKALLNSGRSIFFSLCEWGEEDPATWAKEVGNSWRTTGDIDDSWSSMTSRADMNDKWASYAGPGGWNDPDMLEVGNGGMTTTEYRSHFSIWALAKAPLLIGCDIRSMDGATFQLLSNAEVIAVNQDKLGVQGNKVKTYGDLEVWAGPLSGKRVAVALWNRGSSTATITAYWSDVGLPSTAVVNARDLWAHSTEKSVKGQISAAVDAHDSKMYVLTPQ
How it was run: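 Coffee bean alpha-galactosidase 2 nM, substrate 4-MU-alpha-Gal 80 uM, pH 4.5 citrate/Tween-20, 20 min RT. Cpd titration 0.7 nM–77 uM. Stop pH 10, fluorescence 365/440 nm; Hill-equation AC50.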

[18] = target: Pyruvate kinase PKM (Homo sapiens) (UniProt P14618); assay: qHTS Assay for Inhibitors of Human Muscle Pyruvate Kinase (AID 958)
Sequence of Pyruvate kinase PKM (Homo sapiens) (P14618 whole entry, looked up): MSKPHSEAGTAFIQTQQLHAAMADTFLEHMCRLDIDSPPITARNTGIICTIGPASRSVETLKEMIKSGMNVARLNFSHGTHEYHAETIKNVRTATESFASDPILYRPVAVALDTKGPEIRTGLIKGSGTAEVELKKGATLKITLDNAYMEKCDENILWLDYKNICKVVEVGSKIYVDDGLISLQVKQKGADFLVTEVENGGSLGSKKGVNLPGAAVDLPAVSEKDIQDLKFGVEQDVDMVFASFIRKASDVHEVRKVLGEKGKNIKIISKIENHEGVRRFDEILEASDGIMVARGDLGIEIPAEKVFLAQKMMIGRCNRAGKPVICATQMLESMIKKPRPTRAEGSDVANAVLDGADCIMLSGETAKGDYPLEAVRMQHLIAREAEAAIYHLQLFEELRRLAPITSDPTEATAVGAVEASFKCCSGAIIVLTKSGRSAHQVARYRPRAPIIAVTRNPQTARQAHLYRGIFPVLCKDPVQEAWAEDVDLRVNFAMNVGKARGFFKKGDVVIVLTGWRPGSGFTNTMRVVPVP
How it was run: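 Enzyme was run at intermediate activity so both inhibitors and activators could be detected. ATP formed from ADP and PEP by 0.1 nM human PKM2 during a 1 h room-temperature incubation was quantified by coupled luciferase luminescence.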

[19] = target: Pyruvate kinase (Leishmania mexicana) (UniProt Q27686); assay: qHTS Validation Assay for Activators of Leishmania Mexicana Pyruvate Kinase (AID 959)
Sequence of Pyruvate kinase (Leishmania mexicana) (Q27686 2-499 E452W): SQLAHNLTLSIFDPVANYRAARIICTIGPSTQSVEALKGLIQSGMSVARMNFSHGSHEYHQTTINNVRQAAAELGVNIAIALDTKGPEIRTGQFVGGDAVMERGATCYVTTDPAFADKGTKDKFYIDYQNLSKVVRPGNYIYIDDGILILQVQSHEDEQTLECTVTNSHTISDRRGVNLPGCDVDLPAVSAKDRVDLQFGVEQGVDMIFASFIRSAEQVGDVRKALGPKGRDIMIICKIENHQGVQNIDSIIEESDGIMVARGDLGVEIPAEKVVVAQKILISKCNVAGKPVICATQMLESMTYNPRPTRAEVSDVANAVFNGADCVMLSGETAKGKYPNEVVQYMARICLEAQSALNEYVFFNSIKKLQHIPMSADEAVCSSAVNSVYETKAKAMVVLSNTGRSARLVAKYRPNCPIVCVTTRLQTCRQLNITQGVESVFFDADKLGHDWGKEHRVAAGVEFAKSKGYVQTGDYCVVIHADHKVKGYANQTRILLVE
How it was run: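 qHTS eight-point titrations against 0.2 nM LmPYK (E451W) in imidazole buffer pH 7.2 with 0.5 mM PEP, 0.1 mM ADP; 1 h, room temperature. Readout: PKLight luminescence, normalized to neutral DMSO wells.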

Measured: Potency

O=C/C=C/c1ccccc1
inactive: [1] | [2] | [3] | [4] | [5] | [6] | [7] | [8] | [9] | [10] | [11] | [12] | [13] | [14] | [15] | [16]

C[C@]12CCC(=O)C[C@@H]1CC[C@@H]1[C@@H]2CC[C@]2(C)[C@@H](O)CC[C@@H]12
inactive: [2] | [3] | [4] | [5] | [6] | [7] | [8] | [9] | [10] | [11] | [13] | [14] | [15] | [16]

CCOC(=O)c1ccccc1C(=O)OCC
inactive: [1] | [2] | [3] | [4] | [5] | [6] | [7] | [8] | [9] | [10] | [11] | [12] | [13] | [14] | [15] | [16]

[Cl-].[Cl-].[Hg+2]
active: [3] 15.8 µM | [4] 7.94 µM | [5] 1 µM | [6] 0.251 µM | [7] 10 µM | [8] 12.6 µM | [9] 5.01 µM | [10] 12.6 µM | [11] 1 µM | [12] 10 µM | [13] 1.58 µM | [14] 10 µM | [15] 20 µM | [16] 15.8 µM

O=C(O)C(Cl)(Cl)Cl
inactive: [1] | [2] | [3] | [4] | [5] | [6] | [7] | [8] | [9] | [10] | [11] | [12] | [13] | [14] | [15] | [16]

CCCCCl
inactive: [1] | [2] | [3] | [4] | [5] | [6] | [7] | [8] | [9] | [10] | [11] | [12] | [13] | [14] | [15] | [16]

C=CCN=C=S
inactive: [1] | [2] | [3] | [4] | [5] | [6] | [7] | [8] | [9] | [10] | [11] | [12] | [13] | [14] | [15] | [16]

C[C@H]1CCC[C@H](O)CCCCCc2cc(O)cc(O)c2C(=O)O1
inactive: [1] | [2] | [3] | [4] | [5] | [6] | [7] | [8] | [9] | [10] | [11] | [12] | [13] | [14] | [15] | [16]

O=[N+]([O-])c1ccc(F)c([N+](=O)[O-])c1
inactive: [1] | [2] | [3] | [4] | [5] | [6] | [7] | [12] | [15] | [16]

[O]=[Cd]
inactive: [1] | [2] | [3] | [4] | [5] | [6] | [7] | [8] | [9] | [10] | [11] | [12] | [13] | [14] | [15] | [16]

O=[N+]([O-])c1ccccc1
inactive: [1] | [2] | [3] | [4] | [5] | [6] | [7] | [8] | [9] | [10] | [11] | [12] | [13] | [14] | [15] | [16]

ClC=C(Cl)Cl
inactive: [2] | [3] | [4] | [5] | [6] | [7] | [8] | [9] | [10] | [11] | [12] | [13] | [14] | [15] | [16]

Clc1ccccc1Cl
inactive: [1] | [2] | [3] | [4] | [5] | [6] | [7] | [8] | [9] | [10] | [11] | [12] | [13] | [14] | [15] | [16]

O=C1CCO1
inactive: [1] | [2] | [3] | [4] | [5] | [6] | [7] | [8] | [9] | [10] | [11] | [12] | [13] | [14] | [15] | [16]

O=C1C2CC=CCC2C(=O)N1SC(Cl)(Cl)Cl (stereo not drawn)
active: [1] 5.01 µM | [2] 10 µM and 7.94 µM | [3] 12.6 µM and 10 µM | [4] 12.6 µM | [5] 20 µM | [6] 10 µM | [7] 6.31 µM and 5.01 µM | [8] 6.31 µM | [9] 5.01 µM and 6.31 µM | [10] 3.98 µM | [11] 3.16 µM and 5.01 µM | [12] 3.98 µM and 5.01 µM | [13] 3.98 µM and 5.01 µM | [14] 3.98 µM and 7.94 µM | [15] 6.31 µM and 10 µM | [16] 7.94 µM and 10 µM

CC(C)(C)c1cc(O)ccc1O
inactive: [1] | [2] | [3] | [4] | [5] | [14] | [15]
active: [6] 39.8 µM | [7] 50.1 µM | [9] 50.1 µM | [10] 50.1 µM | [11] 50.1 µM | [12] 50.1 µM | [13] 50.1 µM

ClC(Cl)(Cl)Cl
inactive: [1] | [2] | [3] | [4] | [5] | [6] | [7] | [8] | [9] | [10] | [11] | [12] | [13] | [14] | [15] | [16]

CC(C)CCON=O
inactive: [1] | [2] | [3] | [4] | [5] | [6] | [7] | [8] | [9] | [10] | [11] | [12] | [13] | [14] | [15] | [16]

ClCC1CO1 (stereo not drawn)
inactive: [1] | [2] | [3] | [4] | [5] | [6] | [8] | [9] | [10] | [11] | [12] | [13] | [14] | [15] | [16]

CN(N=O)c1cc(O)ccc1O
inactive: [17] | [18]
active: [19] 3.16 µM
